From the supplement of paper PMC12645437, “Orthogonal IMiD-Degron Pairs Induce Selective Protein Degradation in Cells” (ACS Chemical Biology, 2025)
Whole data set: some 8,300 sequences, median “log2 fold change of degron read counts, EGFP-low vs EGFP+ sorted cells (limma voom), compound-induced degradation” near -1.1, cut for the highest 2% near 3.2. The sample as a whole holds a higher share of the highest values than the screen did.

T1: CRBN, Q96SW2
T1 chain: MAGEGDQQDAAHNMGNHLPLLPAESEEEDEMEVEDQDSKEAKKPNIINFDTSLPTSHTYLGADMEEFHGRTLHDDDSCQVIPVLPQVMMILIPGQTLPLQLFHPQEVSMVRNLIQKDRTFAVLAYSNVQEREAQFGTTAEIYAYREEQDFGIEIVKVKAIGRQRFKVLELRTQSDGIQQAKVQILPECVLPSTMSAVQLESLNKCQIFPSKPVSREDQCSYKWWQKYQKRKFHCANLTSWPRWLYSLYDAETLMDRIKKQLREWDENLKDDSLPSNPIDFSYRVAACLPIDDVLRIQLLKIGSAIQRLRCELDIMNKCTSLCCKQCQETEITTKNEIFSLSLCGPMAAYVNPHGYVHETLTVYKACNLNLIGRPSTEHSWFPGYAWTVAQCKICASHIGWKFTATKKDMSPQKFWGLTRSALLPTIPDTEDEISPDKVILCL


Biological target: T1, CRBN, Q96SW2
Experiment: log2 fold change of degron read counts, EGFP-low vs EGFP+ sorted cells (limma voom), compound-induced degradation; higher = more compound-induced degradation of the degron-EGFP fusion; degrons are variants of IKZF1/3 zinc finger 2; compound dose not given here
Settings: Jurkat, 18 h
[1] = compound: compound 19 (5-tert-butyl-thalidomide)
[2] = compound: compound 22 (5-morpholino-thalidomide)
[3] = compound: compound 33 (diphenyl IMiD analogue)
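Also: pooled lentiviral library of zinc finger degron-EGFP fusions in mCherry-positive Jurkat cells, FACS-sorted after compound exposure, with degron abundance counted by next-generation sequencing.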

Sequence | log2 fold change of degron read counts [1] | log2 fold change of degron read counts [2] | log2 fold change of degron read counts [3] | log2 fold change of degron read counts (compound: thalidomide)
FVCDVCGADFTQKGNLLRHIKL [46F_47V_49D_50V_52G_53A_54D_55F_67L_, Q9UKT9] | -2.64 | -1.98 | -2.16 | -1.73
FQCEICGATFTQKGNLLRHIKL [46F_47Q_49E_50I_52G_53A_54T_55F_67L_, Q9UKT9] | 0.665 | 2.58 | 2.4 | 3.26
FMCEICGATFTQKGNLLRHIKL [46F_47M_49E_50I_52G_53A_54T_55F_67L_, Q9UKT9] | -1.21 | -0.67 | 2.2 | 1.15
FKCEICGATFTQKGNLLRHIKL [46F_47K_49E_50I_52G_53A_54T_55F_67L_, Q9UKT9] | -1.26 | -3.54 | -2.61 | -1.06
FTCEICGATFTQKGNLLRHIKL [46F_47T_49E_50I_52G_53A_54T_55F_67L_, Q9UKT9] | 0.577 | 2.27 | 2.39 | 2.99
FACEICGATFTQKGNLLRHIKL [46F_47A_49E_50I_52G_53A_54T_55F_67L_, Q9UKT9] | 3.33 | 2.04 | 0.691 | 0.374
FCCEICGATFTQKGNLLRHIKL [46F_47C_49E_50I_52G_53A_54T_55F_67L_, Q9UKT9] | 2.13 | 2.25 | 2.55 | 2.33
FYCEICGATFTQKGNLLRHIKL [46F_47Y_49E_50I_52G_53A_54T_55F_67L_, Q9UKT9] | 3.58 | 4.05 | 2.59 | 1.19
FDCEICGATFTQKGNLLRHIKL [46F_47D_49E_50I_52G_53A_54T_55F_67L_, Q9UKT9] | 1.71 | 0.141 | 0.186 | 0.436
FFCEICGATFTQKGNLLRHIKL [46F_47F_49E_50I_52G_53A_54T_55F_67L_, Q9UKT9] | 3.27 | 3.8 | 1.79 | 1.49
FLCEICGATFTQKGNLLRHIKL [46F_47L_49E_50I_52G_53A_54T_55F_67L_, Q9UKT9] | -1.3 | -1.41 | 0.852 | 1.8
FSCEICGATFTQKGNLLRHIKL [46F_47S_49E_50I_52G_53A_54T_55F_67L_, Q9UKT9] | 2.83 | 2.57 | 1.79 | 1.36
FRCEICGATFTQKGNLLRHIKL [46F_47R_49E_50I_52G_53A_54T_55F_67L_, Q9UKT9] | -0.98 | -0.654 | 1.54 | 1.42
LNCNQCGFHCTQKGNLLRHIKL [46L_47N_49N_50Q_52G_53F_54H_55C_67L_, Q9UKT9] | -1.47 | -2.01 | -1.68 | -1.54
FGCEICGRQFTQKGNLLRHIKL [46F_47G_49E_50I_52G_53R_54Q_55F_67L_, Q9UKT9] | -0.21 | -0.999 | -1.15 | -1.42
FSCPICGRCFTQKGNLLRHIKL [46F_47S_49P_50I_52G_53R_54C_55F_67L_, Q9UKT9] | -0.773 | -1.2 | 0.835 | -0.39
FYCDQCGAFFTQKGNLLRHIKL [46F_47Y_49D_50Q_52G_53A_54F_55F_67L_, Q9UKT9] | -0.965 | -1.17 | -1.35 | -2.48
FLCEICGRIFTQKGNLLRHIKL [46F_47L_49E_50I_52G_53R_54I_55F_67L_, Q9UKT9] | -1.35 | -1.7 | -0.45 | -0.0614
FRCNQCGAVFTQKGNLLRHIKL [46F_47R_49N_50Q_52G_53A_54V_55F_67L_, Q9UKT9] | -2.12 | -2.1 | -1.19 | -1.75
FLCEICGRNFTQKGNLLRHIKL [46F_47L_49E_50I_52G_53R_54N_55F_67L_, Q9UKT9] | -2.29 | -2.99 | -1.84 | -0.409
FVCNVCGAHFTQKGNLLRHIKL [46F_47V_49N_50V_52G_53A_54H_55F_67L_, Q9UKT9] | -1.72 | -0.867 | 0.0144 | -0.327
FACPQCGAKFTQKGNLLRHIKL [46F_47A_49P_50Q_52G_53A_54K_55F_67L_, Q9UKT9] | 1.62 | -1.34 | -2.13 | -1.03
FECPICGHAFTQKGNLLRHIKL [46F_47E_49P_50I_52G_53H_54A_55F_67L_, Q9UKT9] | -2.37 | -2.63 | -1.62 | -1.53
FSCNICGAGFTQKGNLLRHIKL [46F_47S_49N_50I_52G_53A_54G_55F_67L_, Q9UKT9] | 1.15 | 0.769 | 0.918 | 0.088
FWCEICGATFTQKGNLLRHIKL [46F_47W_49E_50I_52G_53A_54T_55F_67L_, Q9UKT9] | 3.05 | 3.73 | 1.97 | 0.793
FVCEICGATFTQKGNLLRHIKL [46F_47V_49E_50I_52G_53A_54T_55F_67L_, Q9UKT9] | 0.63 | 1.64 | 1.82 | 2.54
FGCEICGATFTQKGNLLRHIKL [46F_47G_49E_50I_52G_53A_54T_55F_67L_, Q9UKT9] | 3.22 | 2.59 | 1.76 | 1.11
FFCEICGHIFTQKGNLLRHIKL [46F_47F_49E_50I_52G_53H_54I_55F_67L_, Q9UKT9] | -0.448 | -0.503 | -0.957 | -1.04
